Assay outcomes (PubChem BioAssay)
The entries come from a sample that favours hits as a whole.
mHTT CaM bind: mHTT-calmodulin interaction abrogation. P42858. AlphaScreen His-mHTT/GST-CaM binding, luminescence. inhibition, % at 15 µM. 3.6% of 190,000 active;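 note: 0% = both proteins with DMSO and 100% = one protein alone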
Target sequence (P42858 whole entry, looked up, stated change not applied): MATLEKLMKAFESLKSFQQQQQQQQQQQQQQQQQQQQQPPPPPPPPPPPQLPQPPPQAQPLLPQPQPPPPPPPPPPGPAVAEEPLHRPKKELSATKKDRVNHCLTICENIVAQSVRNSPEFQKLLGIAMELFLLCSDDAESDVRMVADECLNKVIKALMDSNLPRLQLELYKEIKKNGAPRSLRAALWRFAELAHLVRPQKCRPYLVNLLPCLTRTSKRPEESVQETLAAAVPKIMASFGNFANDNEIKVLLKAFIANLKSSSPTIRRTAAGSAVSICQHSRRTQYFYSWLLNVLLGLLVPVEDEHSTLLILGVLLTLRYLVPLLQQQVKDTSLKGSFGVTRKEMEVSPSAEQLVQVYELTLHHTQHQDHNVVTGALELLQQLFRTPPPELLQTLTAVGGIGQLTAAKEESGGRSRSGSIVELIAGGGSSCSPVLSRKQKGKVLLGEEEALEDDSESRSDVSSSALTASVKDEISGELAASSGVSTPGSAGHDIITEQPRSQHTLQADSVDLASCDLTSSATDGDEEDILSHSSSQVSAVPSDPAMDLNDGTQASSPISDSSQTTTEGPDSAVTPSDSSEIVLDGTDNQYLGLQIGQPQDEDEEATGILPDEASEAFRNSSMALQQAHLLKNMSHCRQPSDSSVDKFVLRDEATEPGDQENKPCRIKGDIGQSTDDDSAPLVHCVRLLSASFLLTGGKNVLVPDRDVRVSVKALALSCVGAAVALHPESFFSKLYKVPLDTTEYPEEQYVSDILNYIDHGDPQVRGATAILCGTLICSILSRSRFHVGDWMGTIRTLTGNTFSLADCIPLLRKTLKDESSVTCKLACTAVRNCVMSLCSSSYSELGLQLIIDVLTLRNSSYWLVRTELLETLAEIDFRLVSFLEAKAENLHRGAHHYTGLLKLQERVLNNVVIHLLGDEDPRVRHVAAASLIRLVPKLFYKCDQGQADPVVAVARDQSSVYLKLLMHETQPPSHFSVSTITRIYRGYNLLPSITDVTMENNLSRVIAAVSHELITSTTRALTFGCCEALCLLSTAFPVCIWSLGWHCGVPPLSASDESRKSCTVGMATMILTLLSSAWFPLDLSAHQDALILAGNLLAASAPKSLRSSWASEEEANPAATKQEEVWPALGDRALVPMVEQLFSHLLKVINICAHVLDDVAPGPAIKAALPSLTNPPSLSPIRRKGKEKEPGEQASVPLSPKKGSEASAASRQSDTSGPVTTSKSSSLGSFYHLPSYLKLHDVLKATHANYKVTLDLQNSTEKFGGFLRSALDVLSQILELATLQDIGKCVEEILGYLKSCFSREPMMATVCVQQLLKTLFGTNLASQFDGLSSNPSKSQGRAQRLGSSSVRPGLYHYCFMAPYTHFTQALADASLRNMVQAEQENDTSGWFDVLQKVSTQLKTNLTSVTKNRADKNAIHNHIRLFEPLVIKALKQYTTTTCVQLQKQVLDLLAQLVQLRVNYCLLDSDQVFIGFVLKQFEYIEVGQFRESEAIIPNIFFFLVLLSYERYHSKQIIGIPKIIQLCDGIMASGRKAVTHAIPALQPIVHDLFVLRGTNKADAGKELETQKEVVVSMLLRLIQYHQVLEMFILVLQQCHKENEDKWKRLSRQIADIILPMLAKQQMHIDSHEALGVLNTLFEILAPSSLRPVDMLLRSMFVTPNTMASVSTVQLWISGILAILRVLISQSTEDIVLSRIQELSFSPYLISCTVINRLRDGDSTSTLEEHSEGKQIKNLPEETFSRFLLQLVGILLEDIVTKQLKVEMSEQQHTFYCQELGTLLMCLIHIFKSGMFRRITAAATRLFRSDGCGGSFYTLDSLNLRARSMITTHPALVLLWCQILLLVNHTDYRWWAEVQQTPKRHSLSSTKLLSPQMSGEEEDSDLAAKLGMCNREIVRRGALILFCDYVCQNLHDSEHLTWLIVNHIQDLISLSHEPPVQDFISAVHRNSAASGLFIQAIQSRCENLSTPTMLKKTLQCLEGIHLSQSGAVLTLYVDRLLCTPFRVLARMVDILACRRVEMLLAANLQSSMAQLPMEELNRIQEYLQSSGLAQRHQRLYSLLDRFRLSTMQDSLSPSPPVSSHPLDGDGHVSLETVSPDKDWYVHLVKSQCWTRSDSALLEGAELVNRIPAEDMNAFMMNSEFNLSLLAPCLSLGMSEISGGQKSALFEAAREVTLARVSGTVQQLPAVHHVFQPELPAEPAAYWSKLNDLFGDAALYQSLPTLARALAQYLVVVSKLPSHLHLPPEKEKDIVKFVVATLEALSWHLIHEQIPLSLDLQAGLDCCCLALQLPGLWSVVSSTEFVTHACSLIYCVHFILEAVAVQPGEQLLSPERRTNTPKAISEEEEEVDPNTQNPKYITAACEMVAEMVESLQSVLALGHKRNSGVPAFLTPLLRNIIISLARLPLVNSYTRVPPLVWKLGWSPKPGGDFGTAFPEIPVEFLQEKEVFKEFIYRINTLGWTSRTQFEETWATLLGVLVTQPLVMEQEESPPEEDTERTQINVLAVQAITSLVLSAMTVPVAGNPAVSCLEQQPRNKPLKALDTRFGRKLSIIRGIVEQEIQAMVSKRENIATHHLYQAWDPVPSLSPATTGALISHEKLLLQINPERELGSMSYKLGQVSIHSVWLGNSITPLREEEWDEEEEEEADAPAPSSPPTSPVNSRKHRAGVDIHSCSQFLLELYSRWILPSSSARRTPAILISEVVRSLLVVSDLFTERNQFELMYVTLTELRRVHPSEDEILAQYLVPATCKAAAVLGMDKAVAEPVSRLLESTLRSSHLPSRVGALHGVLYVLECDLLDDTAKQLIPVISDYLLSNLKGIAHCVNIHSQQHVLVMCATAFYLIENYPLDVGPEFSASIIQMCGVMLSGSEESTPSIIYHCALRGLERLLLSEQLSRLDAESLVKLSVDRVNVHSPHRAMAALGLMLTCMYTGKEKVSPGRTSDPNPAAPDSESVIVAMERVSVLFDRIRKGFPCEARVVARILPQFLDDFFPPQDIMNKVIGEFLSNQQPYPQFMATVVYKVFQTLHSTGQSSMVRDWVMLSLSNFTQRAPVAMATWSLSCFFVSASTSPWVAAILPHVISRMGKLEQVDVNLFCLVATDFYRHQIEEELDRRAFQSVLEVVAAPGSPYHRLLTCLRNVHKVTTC
Pf apPOL inh: Pf-apPOL DNA polymerase inhibition. Recombinant Pf-apPOL, molecular beacon fluorescence, 1.5 h. inhibition, % at 10 µM. 0.25% of 210,000 active
The depositor's hits bear a star; . = not tested or not shown. Cut-off read from the data, not from the text of the source: active = inhibition above about 50%; inactive = the rest.

SMILES	mHTT CaM bind	Pf apPOL inh
Cc1ccc(CNC(=O)CN2CCC(c3nc(-c4ccc(F)cc4)no3)CC2)cc1	0	-3
Cc1cccc2oc(-c3cc(N=Cc4cccc([N+](=O)[O-])c4)ccc3O)nc12	2	-2
Cc1cccc(-n2nc3c(c2NC(=O)/C=C/c2ccco2)CSC3)c1C	95*	-4
COc1cc(/C=C2\SC(=Nc3ccccc3)NC2=O)cc(OC)c1O	74*	12
COc1cccc(C2Oc3c(OC)cccc3C3CC(c4cccs4)=NN32)c1 (stereo unspecified)	42	-17
COc1cccc(NC(=O)c2ccc(Br)o2)c1	-5	-11
Fc1cccc(NCc2ccc3c(c2)OCO3)c1	-12	-8
C=CCn1cnc2c1c(=O)n(C1CCCC1)c(=O)n2-c1ccccc1C	18	-1
CCOc1ccc(C(=O)NCc2cccnc2-c2ccccc2)cc1	11	-12
O=C(CCNc1ccc(F)c(Cl)c1)c1ccccc1	-7	12
O=C(Cc1cccnc1)N1CCCC(c2n[nH]c(C3CC3)n2)C1 (stereo unspecified)	-1	4
CC(=O)c1cccc(NS(=O)(=O)c2ccc3[nH]c4c(c3c2)CCCCC4)c1	99*	-4
CC1=NN(c2ccccc2)C(=O)/C1=C/c1cccc(Oc2ccccc2)c1	52*	3
CC(C)c1ccc(C2C3CCCC=C3C(C#N)=C(N)C2(C#N)C#N)cc1 (stereo unspecified)	55*	8
Cc1cc(C2(c3ccc(O)c(C)c3)C(=O)Nc3c(C)cc([N+](=O)[O-])cc32)ccc1O	86*	-4
CC1CC(=O)Nc2c1c(NC(=O)c1cc(-c3ccc(F)cc3)n[nH]1)nn2C (stereo unspecified)	1	-7
NC(=O)C1CCN(c2nc(Nc3ccccc3)nc(Nc3ccccc3)n2)CC1	35	-8
CCOc1cccc2nnc(NC(=O)CC3CCCCC3)n12	-1	-1
CCOC(=O)C1CCCN(CC(O)COCC23CC4CC(CC(C4)C2)C3)C1 (stereo unspecified)	5	3
CC(=O)C1=C(C)NC(SCC(=O)c2ccccc2)=C(C#N)C1c1ccccc1Cl (stereo unspecified)	-57	-3
COc1ccc(C=Nc2c(-c3ccc(O)c(OC)c3)nc3ccccn23)cc1O	32	-3
OC(C#CC1(O)CCCCC1)c1ccco1 (stereo unspecified)	-2	.
CC(C)c1ccc(OCC(O)CN2CCN(c3ccc(F)cc3)CC2)cc1 (stereo unspecified)	39	-4
CCNC(=O)N1CCCN(Cc2ccccn2)CC1	4	-8
Cc1ccc(NC(=O)CSc2nccn2-c2cccc(C)c2C)cc1Cl	13	-3
SMILES	mHTT CaM bind	Pf apPOL inh
O=C1C=CC(=O)C(C2=C3C(=O)N(Cc4ccccc4)CC(=O)N3CCC2)=C1	82*	-8
COc1cc(C(CCN2CCOCC2)c2c(OC)cc(OC)c3ccc(=O)oc23)cc(OC)c1OC (stereo unspecified)	29	-14
O=[N+]([O-])C1=Cc2ccccc2OC1c1ccccc1 (stereo unspecified)	36	.
COc1cc(OC)c(NC(=O)c2cccnc2)cc1Cl	-2	-5
COc1cc(C=C2SC(=S)N(c3ccc(C(=O)O)c(O)c3)C2=O)ccc1O	70*	-46
CC(C)(C)c1cc(C(c2ccccc2O)N2CCOCC2)cc(C(C)(C)C)c1O (stereo unspecified)	52*	12
O=C(O)CCCC(=O)Nc1nc2nccc(-c3ccccc3)n2n1	82*	-2
Cc1ccc(C)c2sc(N(C)CC(=O)Nc3ccc(-n4cnnn4)cc3)nc12	6	-10
CCCCC(=O)Nc1cccc(C)c1C	-8	-1
CC1=NN(c2cc(Cl)c(S(=O)(=O)O)cc2Cl)C(=O)C1	0	3
CCOC1=NN(c2ccc([N+](=O)[O-])cc2)C(=O)/C1=C/c1ccc(Cl)cc1	34	-2
O=C1Nc2ccc(I)cc2C1=Cc1cc(Br)c(O)c(Br)c1	.	-124
COC1N(c2ccccc2)N=C(c2ccccc2)N1c1ccccc1 (stereo unspecified)	13	.
CN1CCN(c2cc(N3CCN(S(C)(=O)=O)CC3)ccc2[N+](=O)[O-])CC1	2	-4
CS(=O)(=O)N(Cc1ccc(Cl)cc1)c1ccc(C(=O)Nc2ccc3c(c2)OCO3)cc1	8	89*
Cc1ccccc1N=c1scc(-c2ccccc2)n1Cc1ccco1	73*	0
O=C1OC2(CCCCC2)OC(=O)C1=Cc1cccs1	7	10
CCOc1ccc(C2(CNC(=O)Cc3ccc(OC)c(OC)c3)CCCC2)cc1	6	0
O=C(NCCOc1ccc(-c2ccccn2)nn1)c1cc(Cl)ccc1Cl	100*	3
O=C1CSC(c2ccccc2)N1c1ccc(Oc2ccccc2)cc1 (stereo unspecified)	78*	0
CN1C(=O)c2ccccc2C(C(=O)Nc2ccc(F)cc2Cl)C1c1ccc(F)cc1 (stereo unspecified)	-2	-6
O=C(Nc1ccc2nc(-c3ccco3)c(-c3ccco3)nc2c1)N1CCOCC1	76*	-5
O=C(Nc1ccc(F)c(Cl)c1)C1CCc2sc(C(=O)N3CCOCC3)cc2C1 (stereo unspecified)	16	-4
COc1cccc(C(=O)NCc2ccc3[nH]c4c(c3c2)CCCC4)c1OC	44	0
Cc1ccc2c(c1)/C(=c1\sc3nc4ccccc4n3c1=O)C(=O)N2	0	55*
SMILES	mHTT CaM bind	Pf apPOL inh
COc1cc(NC(=O)c2ccc3c(c2)C(=O)N(C)C3=O)c(C(=O)O)cc1OC	-7	0
COCc1nn(C)c2c1CN(C(=O)c1ccc(OC)c(OC)c1)CC2	1	-2
CN(C)c1ccc(C(=O)N2CCCC(c3ccnc(Nc4ccc(F)cc4)n3)C2)cc1 (stereo unspecified)	88*	-3
CCCn1cc2c3c(cccc31)CN(C(=O)Nc1cc(OC)ccc1OC)CC2	73*	-1
O=C(Nc1cccc(C(F)(F)F)c1)N1CC2CCCN2c2ccccc21 (stereo unspecified)	81*	0
Cc1ccccc1-n1nc2c(c1NC(=O)/C=C/c1ccccc1)CSC2	81*	-4
COc1ccccc1N1COc2cc(C)c(Cl)c(C)c2C1	100*	-1
CCCN1CCCc2cc(CCNC(=O)C(=O)Nc3cccc(SC)c3)ccc21	65*	-2
CC(=O)N(C(C)=O)c1ncc2c([nH]c3ccccc32)c1C#N	83*	-3
CCNc1cc(N2CCC(CCC(=O)Nc3ccc(OC)c(OC)c3)CC2)ncn1	8	-1
CC(=O)N(C1=C(Nc2ccccc2)C(=O)c2ccccc2C1=O)c1ccccc1	55*	-3
Cc1ccc(N=C(NN)c2ccc3ccccc3n2)cc1	45	2
O=CN1Cc2[nH]c3ccccc3c2N(c2ccccc2)C1=O	3	2
CC(C)Oc1cccc(C(=O)N2CCCC2)c1	-2	-4
CC1CCCCC1N1C(=O)c2ccccc2C1C(=O)NC1CCCCC1 (stereo unspecified)	52*	-3
CC(C)CC(=O)N1CCN(C(C(=O)N2CCC(C)CC2)C2CCCC2)CC1 (stereo unspecified)	7	-1
Cc1ccc(CN2C(=O)C(=O)c3cc(Br)ccc32)cc1	51*	0
O=C(CCc1ccccc1)NC(c1ccccc1)c1ccccc1	-11	-2
